Measurements reported in PubChem BioAssay (NCI).
Where “and” joins values, the source holds several entries; their conditions need not be identical. Equal values may be shown once. Compounds without any hit were thinned out: in the full panel of roughly 79,000, 15% have a hit. Calls of active or inactive are those of the source. Rule as the data show it: active = growth inhibition above about 70%; inactive = the rest.

How the values were obtained:
[1] = NCI Yeast Anticancer Drug Screen. Data for the rad50 strain (AID 155);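 also: 0% = growth of vehicle-only cultures of the same strain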; details: S. cerevisiae rad50 strain growth inhibition; at 50.0 µM; hits give high values
How it was run: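 Growth of the mutant yeast was measured after compound exposure and referenced to vehicle-treated cultures.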

[2] = NCI Yeast Anticancer Drug Screen. Data for the mec2-1 strain (AID 157); details: S. cerevisiae mec2-1 strain, at 50.0 µM, hits give high values
How it was run: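 Each compound was tested on mec2-1 yeast, a strain altered in DNA damage repair or cell cycle control. Growth inhibition is reported relative to vehicle.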

[3] = NCI Yeast Anticancer Drug Screen. Data for the sgs1 mgt1 strain (AID 161);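 also: 0% = growth of cultures given vehicle only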; details: S. cerevisiae sgs1 mgt1 strain, at 50.0 µM, hits give high values
How it was run: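 Inhibition of yeast growth, normalised to vehicle-treated controls, is reported for a strain bearing genetic alterations in DNA damage repair.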

[4] = NCI Yeast Anticancer Drug Screen. Data for the cln2 rad14 strain (AID 165);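 also: 0% = growth equal to vehicle treated cultures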; details: S. cerevisiae cln2 rad14 strain, at 50.0 µM, hits give high values
How it was run: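 Test compounds were added to cln2 rad14 yeast cultures; inhibition of growth was then determined by comparison with vehicle treatment.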

[5] = NCI Yeast Anticancer Drug Screen. Data for the bub3 strain (AID 167); details: S. cerevisiae bub3 mutant strain, at 50.0 µM, hits give high values
How it was run: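 Whole-cell yeast assay. The mutant strain was incubated with compounds, and growth inhibition was determined by comparison with vehicle-treated cells.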

[6] = NCI Yeast Anticancer Drug Screen. Data for the mlh1 rad18 strain (AID 175); details: S. cerevisiae mlh1 rad18 strain growth inhibition; at 50.0 µM; hits give high values
How it was run: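 Inhibition values reflect reduced growth of mutant yeast versus vehicle-treated controls following compound exposure; the mutations affect DNA damage repair.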

Measured: growth inhibition

CN(C)CCC(O)c1c[nH]c2ccccc12 (configuration not stated)
inactive: [1] 6% | [2] 1% | [3] -4.1% | [4] -5.15% | [5] 1.15% | [6] 1.15%

N#CCCNCCC#N
inactive: [1] 3.95% and 11.8% and 12.2% | [2] 4.4% and -11.6% and 3.15% | [3] -6.05% and 9.35% and -2.9% | [4] -41.6% and 25.7% and 16.1% | [5] -4.95% and 8.65% and 1.45% | [6] 6.15% and 13.7% and 14.7%

COc1ccc2c3c1OC1C(Oc4nnnn4-c4ccccc4)C=CC4C(C2)N(C)CCC341 (configuration not stated)
inactive: [1] 39.2% | [2] 5.55% | [3] 13.5% | [4] 21.6% | [5] -5.75% | [6] 12.5%

CC(O)CCC(=O)c1ccoc1 (configuration not stated)
inactive: [1] 6.4% | [2] 10.7% | [3] 1.45% | [4] 8.15% | [5] 14.3% | [6] -71.7%

CN(C)CCC(C)(C#N)c1ccccc1 (configuration not stated)
inactive: [1] 8.9% | [2] 5.7% | [3] -4.8% | [4] -7.05% | [5] 13.9% | [6] 21.1%

O=C1SCCC1CO (configuration not stated)
inactive: [1] -8.65% | [2] 3.9% | [3] -6.8% | [4] -3.15% | [5] -2.3% | [6] -8.45%

ClCCCCCCCCCCCl
inactive: [1] 10.9% | [2] -2.55% | [3] -13.2% | [4] -11.8% | [5] -15.2% | [6] -8.8%

CCN(CC)c1cc[c]([Hg][O]C(C)=O)cc1
active: [1] 99.2% | [2] 99% | [3] 99.5% | [4] 99.2% | [5] 99% | [6] 99.2%

CC(C)OC(N)=O
inactive: [1] -2.35% | [2] -24.9% | [3] 29.2% | [4] 13.6% | [5] -21% | [6] -6.85%

O=C1NC(=O)C(=O)C(=O)N1
inactive: [1] -16.2% | [2] 8.15% | [3] -1.75% | [4] -32.2% | [5] 1% | [6] 0.5%

CCOc1ccc(Nc2nc(=O)[nH]c3ccccc23)cc1CN(CCCl)CCCl
inactive: [1] 18.7% | [2] 0.95% | [3] 10.5% | [4] -19.4% | [5] 1.3% | [6] 22.4%

Cc1nnnn1C
inactive: [1] -13.2% | [2] -11.6% | [3] -18.9% | [4] -10.9% | [5] -19.1% | [6] -13.9%

c1ccc(N2CCN(Cc3c[nH]c4ccccc34)CC2)cc1
inactive: [1] 7.9% | [2] 1.9% | [3] 7.55% | [4] -26.6% | [5] 0.85% | [6] -9.6%

CCC[CH2][Pb]([CH2]CCC)([CH2]CCC)[O]C(C)=O
inactive: [1] 9.6% | [2] -7.95% | [3] 16.1% | [4] 25.1% | [5] 25% | [6] 13.3%

COP(=O)(OC)/C(C#N)=C/c1ccco1
inactive: [1] -35.3% | [2] -29.1% | [3] -46.5% | [4] -27.8% | [5] -42.6% | [6] -41.1%

O=C(OCCOCCOC(=O)C(Cl)(Cl)Cl)C(Cl)(Cl)Cl
inactive: [1] -47% | [2] -33.1% | [3] -29.4% | [4] 39.2% | [5] -46.6% | [6] 7.95%

c1ccc(CN2CCNCC2)cc1
inactive: [1] -8.35% | [2] -14.4% | [3] 1.9% | [4] -14.1% | [5] 4.9% | [6] -9.7%

CC(C)([N+](=O)[O-])S(=O)O
inactive: [1] -9.15% | [2] -14.2% | [3] -22% | [4] -1.05% | [5] -5.4% | [6] -0.65%

O=C(O)COc1ccc(Cl)cc1Cl (tested in a mixture with another compound)
inactive: [1] -0.5% | [2] -3.35% | [3] 14.7% | [4] -19.1% | [5] -9.5% | [6] -0.9%

COC1=C(OC)C23CCc4ccc(OC)c(O)c4C2(CCN3)CC1=O (configuration not stated)
inactive: [1] 7.5% | [2] -10.7% | [3] 25.2% | [4] 14.1% | [5] 1.6% | [6] -27.4%

O.O.O=Cc1ccccc1O.O=Cc1ccccc1O.[Ni]
active: [6] 76.9%
inactive: [1] 47.1% | [2] 52.4% | [3] 64.7% | [4] 17.1% | [5] 51.5%

CCCCCCCCCCCCCCCCCC(=O)NC(CC(=O)OCCCCCC)c1ccc(N(CCCl)CCCl)cc1 (configuration not stated)
inactive: [1] -2.6% | [2] 10.8% | [3] 12.8% | [4] -6.5% | [5] -3.9% | [6] 22.6%

CC(C)(C)OC(=O)NCC(=O)NC(CSC(c1ccccc1)c1ccccc1)C(=O)NCC(=O)O (configuration not stated)
inactive: [1] 8.45% | [2] 7.3% | [3] 11% | [4] -6.35% | [5] -4.9% | [6] 15.1%

C/C(=C\COc1ccc2ccc(=O)oc2c1)C1=CC(=O)C(C)(C)O1
inactive: [1] -2.65% | [2] -17.2% | [3] 18.9% | [4] 9.85% | [5] -14.8% | [6] 12.2%

Cc1cccc(OCC2=NCCN2)c1C
inactive: [1] 2.95% | [2] -4.4% | [3] -8.45% | [4] -57.1% | [5] -4.55% | [6] -25.6%

CC(Cl)[N+](=O)[O-] (configuration not stated)
inactive: [1] 15.4% | [2] -10.2% | [3] 2.55% | [4] 16.9% | [5] 9% | [6] 1.9%

CN(C)c1ccc(SC(Cl)(Cl)Cl)cc1
inactive: [1] -0.95% | [2] -14.2% | [3] -0.1% | [4] -43.9% | [5] 3.4% | [6] -4.75%

CC(=O)NNC(=O)C(Cl)Cl
inactive: [1] 5.45% | [2] -3.75% | [3] 8.45% | [4] 8% | [5] 4.15% | [6] 25.4%

O=C1NC(=O)C(C(=O)C(=O)Nc2cc(Cl)ccc2Cl)C(=O)N1
inactive: [1] -7.45% | [2] -25.3% | [3] -20.6% | [4] 4.7% | [5] -22.4% | [6] -12.3%

COc1ccc(CC(N)C(=O)O)cc1N(CCCl)CCCl (configuration not stated)
inactive: [1] -0.2% and -0.5% | [2] -0.55% and -7.45% | [3] -11.2% and -6.65% | [4] -6.55% and -9.85% | [5] 2.25% and 7.75% | [6] -9.25% and -7.2%

CCS(=O)(=O)CCN1C(=O)CN=C(c2ccccc2F)c2cc(Cl)ccc21
inactive: [1] 27.6% | [2] 6% | [3] 20.8% | [4] 12.4% | [5] -0.7% | [6] 16.4%

Cc1cccc(C)c1CCl
inactive: [1] -1.45% and 23.5% | [2] -9.75% and -12.8% | [3] -8.15% and -4.3% | [4] 12.9% and -38.5% | [5] 9.65% and -1.35% | [6] 6.95% and 20.7%

C/C=C1\CN2CC[C@H]1C[C@H]2[C@H](O)c1ccnc2ccc(NCCO)cc12
inactive: [1] 11.6% | [2] 7.8% | [3] 5.95% | [4] 22.7% | [5] -1.65% | [6] 36.9%

CC(O)CN(CCN(CC(C)O)CC(C)O)CC(C)O.O=[N+]([O-])O.[Cu+2] (configuration not stated)
inactive: [1] 6.05% | [2] -54% | [3] -27.2% | [4] -35.6% | [5] -29.6% | [6] 5.15%

Oc1ccc(Cc2ccc(O)cc2)cc1
inactive: [1] -0.2% | [2] -3.4% | [3] -0.3% | [4] -16.3% | [5] -3.1% | [6] 5.85%

O=C(COc1ccc(Cl)cc1C(=O)O)Nc1cccc(NC(=O)Nc2cccc(S(=O)(=O)F)c2)c1
inactive: [1] 2.3% | [2] -13.3% | [3] -12.9% | [4] -17.9% | [5] 1.95% | [6] 11.6%

CCC(Cl)COP(=O)(OCC(Cl)CC)O/C(C)=C(\C)OP(=S)(OCC(Cl)CC)OCC(Cl)CC (configuration not stated)
active: [1] 86.5% | [2] 93.2% | [3] 93.8% | [4] 99.2% | [5] 98.8% | [6] 96.8%
